# Reference: PubChem BioAssay (NCATS)
# Records with an inconclusive call do not appear. A call without a number means that no potency is given here. The source made the active and inactive calls. Calls follow the shape of the dose curve; as a rule, active = well fitted curve in the direction sought with a large enough effect; inconclusive = small, poorly fitted or top-dose-only effect, or another doubt; inactive = no such curve, though single readings can be large; an effect the other way counts as inactive or inconclusive.
# Molecular target: Protein phosphatase 1D (Homo sapiens) (UniProt O15297)
# Assay: RapidFire Mass Spectrometry qHTS Assay for Modulators of WT P53-Induced Phosphatase 1 (WIP1) (AID 1347424);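 also: amount of dephosphorylated VEPPL-S-QETFS peptide product formed by WIP1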
# Settings: WIP1 dephosphorylation of phosphopeptide, RapidFire MS; series mostly up to 63 µM
# Summary of the method: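 10 nM WIP1 + cpd, 1 h RT; + 2 uM VEPPL-pS-QETFS, 5 min RT; stop 0.5% formic acid; labelled product standard 1 uM; RapidFire MS. Buffer 50 mM Tris pH 7.5, 30 mM MgCl2, 1 mM TCEP.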
# Sequence of Protein phosphatase 1D (Homo sapiens) (O15297 whole entry, looked up): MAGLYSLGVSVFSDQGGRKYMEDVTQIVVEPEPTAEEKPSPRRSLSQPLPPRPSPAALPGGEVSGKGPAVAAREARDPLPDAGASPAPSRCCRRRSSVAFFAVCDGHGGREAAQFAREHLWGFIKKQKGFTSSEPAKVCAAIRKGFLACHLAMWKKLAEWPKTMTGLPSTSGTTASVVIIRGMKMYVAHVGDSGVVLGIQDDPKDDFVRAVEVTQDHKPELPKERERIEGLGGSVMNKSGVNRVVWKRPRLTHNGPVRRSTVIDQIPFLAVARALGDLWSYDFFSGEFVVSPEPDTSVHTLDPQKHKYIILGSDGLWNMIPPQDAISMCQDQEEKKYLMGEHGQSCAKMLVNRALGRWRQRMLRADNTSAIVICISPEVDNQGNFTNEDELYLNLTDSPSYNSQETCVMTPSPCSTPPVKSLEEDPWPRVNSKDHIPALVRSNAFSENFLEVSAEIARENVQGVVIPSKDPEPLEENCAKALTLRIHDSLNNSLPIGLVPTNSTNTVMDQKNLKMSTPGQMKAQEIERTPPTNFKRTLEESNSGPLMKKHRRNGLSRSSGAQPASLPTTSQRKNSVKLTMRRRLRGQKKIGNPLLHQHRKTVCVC
row,SMILES,Potency
1,C=CCNc1nc(NCC=C)nc(N2CCN(C(c3ccc(F)cc3)c3ccc(F)cc3)CC2)n1,inactive
2,CN1CC[C@H](c2c(O)cc(O)c3c(=O)cc(-c4ccccc4Cl)oc23)[C@H](O)C1,inactive
3,CC(=O)Nc1ccc(S(=O)(=O)Nc2cc(C)on2)cc1,inactive

# Molecular target: Protein phosphatase 1D (Homo sapiens) (UniProt O15297)
# Assay: Rhodamine-PBP qHTS Assay for Modulators of WT P53-Induced Phosphatase 1 (WIP1) (AID 1347425)
# Settings: recombinant WIP1, Rhodamine-PBP phosphate fluorescence, real-time; series mostly up to 57.5 µM
# Summary of the method: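 WIP1 (5 nM final) was preincubated with compound for 1 hour at room temperature. It then dephosphorylated 10 uM VEPPL-pS-QETFS peptide in Tris-HCl pH 7.5 with 30 mM MgCl2. Released Pi was detected by 10 uM Rh-PBP fluorescence (ex 525/em 598 nm) read at 1-min intervals for 11 min, as delta f1 - f0.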
row,SMILES,outcome
1,CN(C)CCCOC1(Cc2ccccc2)CCCCCC1,inactive
2,O=C(CCCl)NCc1ccccc1,inactive
3,CCCC(=O)Nc1ccc(O)c(C(C)=O)c1,inactive
4,Brc1ccccc1-c1ccccc1,inactive
5,CC(=O)N(CC(=O)N(C)C)c1ccccc1,inactive
6,O=C(O)C1CCC1,inactive
7,Cc1sccc1Br,inactive
8,CCC(=O)Oc1ccc2c(c1)CC[C@@H]1[C@@H]2CC[C@@]2(C)[C@H]1C[C@@H](OC(=O)CC)[C@@H]2OC(=O)CC,inactive
9,CCCC(=O)O[C@]1(C(=O)CC)CC[C@H]2[C@@H]3CCC4=CC(=O)CC[C@]4(C)[C@H]3[C@@H](O)C[C@@]21C,inactive
10,C[C@@H](C1=C(CCN(C)C)Cc2ccccc21)c1ccccn1,inactive
11,O=C(C1CCCCC1)N1CC(=O)N2CCCc3ccccc3C2C1 (stereo not given),inactive
12,CC(C)C(=O)OCc1cccc(OC(=O)[C@@H]2N3C(=O)[C@@H](NC(=O)Cc4ccccc4)[C@H]3SC2(C)C)c1,inactive
13,Nc1ccc([N+](=O)[O-])c(C(F)(F)F)c1,inactive
14,C[N+](C)(CCOc1ccccc1)Cc1cccs1,inactive
15,COc1cc2c(cc1OC)CN(C(=O)[C@H](C)N[C@@H](CCc1ccccc1)C(=O)O)[C@H](C(=O)O)C2,inactive
16,Cc1ccc(-c2ccccc2C#N)cc1,inactive
17,CC(C)C(=O)Nc1cccc(C2CN3CCSC3=N2)c1 (stereo not given),inactive
18,Fc1ccc(C(c2ccc(F)cc2)N2CCNCC2)cc1,inactive
19,CC[C@@H]([C@H](C)O)n1ncn(-c2ccc(N3CCN(c4ccc(OC[C@@H]5CO[C@@](Cn6cncn6)(c6ccc(F)cc6F)C5)cc4)CC3)cc2)c1=O,inactive

row,SMILES,outcome
1,CN1N=C(C(N)=O)CCC1=O,inactive
2,CC(=O)O[C@@H]1CC2C3CCc4cc(OC(=O)c5ccccc5)ccc4C3CCC2(C)[C@H]1OC(C)=O (stereo not given in full),inactive
3,Cc1c(F)cc2c(=O)c(C(=O)O)cn3c2c1CCC3C (stereo not given),inactive
4,CCCCCOc1ccccc1/C(=C\SC)n1ccnc1,inactive
5,COCCOCC(OC)OC,inactive
6,CCN(CC)C(=O)C1CN2CCc3cc(OC)c(OC)cc3C2CC1OC(C)=O (stereo not given),inactive
7,CN1Cc2cc(C(=O)N3CCC(C4CCNCC4)CC3)ccc2NC(CC(=O)O)C1=O (stereo not given),inactive
8,CCCC(CCC)(C(=O)OCC)C(=O)OCC,inactive
9,CCCCCC(=O)O[C@]1(C(C)=O)CC[C@H]2[C@@H]3CCC4=CC(=O)CC[C@]4(C)[C@H]3CC[C@@]21C,inactive
10,CCOc1ncc(F)c(=O)[nH]1,inactive
11,Nc1nnnn1-c1ccccc1,inactive
12,CCN(CC)CC(=O)Oc1ccc(NC(C)=O)cc1,inactive
13,C=CCNc1nc(NCC=C)nc(N2CCN(C(c3ccc(F)cc3)c3ccc(F)cc3)CC2)n1,inactive
14,O=C(OCCN1CCOCC1)c1cccnc1Nc1cccc(C(F)(F)F)c1,inactive
15,CN1CC[C@H](c2c(O)cc(O)c3c(=O)cc(-c4ccccc4Cl)oc23)[C@H](O)C1,inactive
16,CCOC(=O)OCC/C(SC(=O)OCC)=C(\C)N(C=O)Cc1cnc(C)nc1N,inactive
17,Cn1cc(S(C)=O)c(=O)c2ccc(F)cc21 (stereo not given),inactive
18,CC(=O)Nc1ccc(S(=O)(=O)Nc2cc(C)on2)cc1,inactive
